These results are taken from paper PMC4336329 (PLoS ONE, 2015).

Molecules are shown by their SMILES. Hit rate of the full screen: of about 310,000 compounds, about 14,000 (4.5%) showed an effect of 50% or more. Effects have a minus sign here. The sample as a whole holds a higher share of strong results than the screen did.
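Also: peak tail current of the secondary pulse compared with the same well before compound.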

The target in the test is human ether-à-go-go-related gene (hERG) potassium channel (human, UniProt Q12809). Kind of test: primary screen, population patch clamp on CHO cells stably expressing hERG; higher = less effect of the substance.
human ether-à-go-go-related gene (hERG) potassium channel, sequence (Q12809 whole entry, looked up): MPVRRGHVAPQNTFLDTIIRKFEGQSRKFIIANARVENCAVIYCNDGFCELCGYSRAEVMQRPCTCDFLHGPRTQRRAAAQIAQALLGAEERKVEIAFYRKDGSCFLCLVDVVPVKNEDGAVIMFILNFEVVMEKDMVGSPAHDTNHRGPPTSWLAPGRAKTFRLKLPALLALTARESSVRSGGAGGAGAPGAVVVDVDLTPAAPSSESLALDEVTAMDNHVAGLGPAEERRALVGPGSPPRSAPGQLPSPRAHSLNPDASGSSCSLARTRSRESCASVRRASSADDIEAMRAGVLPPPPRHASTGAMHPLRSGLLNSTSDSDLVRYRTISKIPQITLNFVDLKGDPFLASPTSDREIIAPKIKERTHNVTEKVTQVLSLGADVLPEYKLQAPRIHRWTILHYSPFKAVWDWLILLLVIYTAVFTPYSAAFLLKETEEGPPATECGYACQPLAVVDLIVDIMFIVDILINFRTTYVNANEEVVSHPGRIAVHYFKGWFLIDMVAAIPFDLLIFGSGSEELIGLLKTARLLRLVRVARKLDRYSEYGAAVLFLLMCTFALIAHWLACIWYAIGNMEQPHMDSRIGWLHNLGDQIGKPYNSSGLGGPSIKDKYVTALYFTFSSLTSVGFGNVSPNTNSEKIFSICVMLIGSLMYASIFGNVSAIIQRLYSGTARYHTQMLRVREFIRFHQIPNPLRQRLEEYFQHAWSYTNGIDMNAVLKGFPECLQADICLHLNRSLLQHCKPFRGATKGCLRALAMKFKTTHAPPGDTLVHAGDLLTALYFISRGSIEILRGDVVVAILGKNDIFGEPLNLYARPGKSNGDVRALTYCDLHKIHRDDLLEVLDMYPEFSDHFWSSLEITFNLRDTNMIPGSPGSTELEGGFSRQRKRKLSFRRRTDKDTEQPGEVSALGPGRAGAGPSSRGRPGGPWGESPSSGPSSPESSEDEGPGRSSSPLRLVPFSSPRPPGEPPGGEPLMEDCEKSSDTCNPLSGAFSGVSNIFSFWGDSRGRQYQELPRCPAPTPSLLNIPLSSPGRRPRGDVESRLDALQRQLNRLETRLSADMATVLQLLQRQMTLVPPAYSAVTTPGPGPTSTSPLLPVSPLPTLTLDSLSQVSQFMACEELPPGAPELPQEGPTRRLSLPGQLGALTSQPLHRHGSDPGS
Take `CCN(CC(=O)NCc1ccc(Cl)cc1)CC(=O)NC1(C#N)CCCC1`: the “hERG current change (%, negative = inhibition) at 10uM” value was -19.2%.
In the case of `CC1CCCN(S(=O)(=O)c2cc3c4c(c2)CCN4C(=O)CC3)C1` (stereo not drawn) it was -6.07%; in that of `Cc1cc(Nc2ccc3c(c2)OCCO3)c2cccc(C)c2n1.Cl`, -40.7%.
In the case of `COc1ccc(NC(=O)c2ccccc2NC(=O)CSc2ccc(Cl)cc2)cc1` it was 3.21%; in that of `CCOC(=O)N1CCC(n2c(SCC(=O)NCCc3ccc(S(N)(=O)=O)cc3)nc3ccccc3c2=O)CC1`, 21%.
In the case of `Cc1cc2cc(CN(CCN(C)C)C(=S)NCc3ccco3)c(=O)[nH]c2cc1C` it was -43.8%.
For the molecule `CN(C)c1ccc(P(=O)(OC2CCCCC2)C(O)c2ccncc2)cc1` (stereo not drawn), the “hERG current change (%, negative = inhibition) at 10uM” value is given as 11.2%.
As to `N#Cc1ccc(CSc2nnc(-c3ccccn3)n2-c2ccc(Cl)cc2)cc1`, the “hERG current change (%, negative = inhibition) at 10uM” value is -51.8%.
For the molecule `Cc1ccc(CSc2nc3ccncc3n2CC(=O)Nc2cc(C)cc(C)c2)cc1`, the “hERG current change (%, negative = inhibition) at 10uM” value came out at 7.38%.
`CCOc1ccc(C2Oc3nc(SC)nnc3-c3ccccc3N2C(C)=O)cc1OC` (stereo not drawn): the “hERG current change (%, negative = inhibition) at 10uM” value is 9.64%.
In the case of `O=C(CSc1nnc2c(Cl)cc(Cl)cn12)N1CCN(S(=O)(=O)c2ccccc2)CC1` it was -19.1%; in that of `CCOc1ccccc1N1CCN(Cc2cnc(-c3ccccc3)[nH]2)CC1`, -40.6%; in that of `COc1ccc(CN2CC(=O)N(c3ccc(C)c(C)c3)C2=S)cc1OC`, 12.2%.
As for `C/C=C(\C)C(=O)NCCN1C2=NC[C@H](Cc3ccc(O)cc3)N2C[C@H]1Cc1ccc(O)cc1`, the “hERG current change (%, negative = inhibition) at 10uM” value is recorded as 16.5%.
In the case of `CCc1cccc(NC(=O)C2CCN(S(=O)(=O)c3ccc4c(c3)CC(C)N4C(C)=O)CC2)c1` (stereo not drawn) it was 2.05%; in that of `CN(c1ccccc1)c1nc(N)c([N+](=O)[O-])c(NCc2ccccc2)n1`, 17.6%; in that of `O=c1[nH]c(=O)c2nc3c4ccccc4c4ccccc4c3nc2[nH]1`, 4.75%.
On to `O=C(Nc1ccnn1C1CCN(Cc2c[nH]c3ccccc23)CC1)c1ccccc1`, for which the “hERG current change (%, negative = inhibition) at 10uM” value is on record as -44.7%.
Consider `O=C(c1cccc(F)c1)N1CCN(S(=O)(=O)c2ccccc2)CC1`, for which the “hERG current change (%, negative = inhibition) at 10uM” value is on record as 0.349%.
On to `COc1ccccc1N1CC(C(=O)NCCN2C(=O)S/C(=C\c3cccnc3)C2=O)CC1=O` (stereo not drawn), for which the “hERG current change (%, negative = inhibition) at 10uM” value is reported as 1.78%.
As for `O=C(O/N=C\c1ccc(N2CCOCC2)c([N+](=O)[O-])c1)c1ccc(F)cc1`, the “hERG current change (%, negative = inhibition) at 10uM” value is reported as -6.14%.
In the case of `Cc1cc(OCC(=O)N2C[C@H]3C[C@@H](C2)c2cccc(=O)n2C3)c2c(C)cc(=O)oc2c1` it was 10.3%.
In the case of `OCC1(CCCc2ccccc2)CCN(C2CCSCC2)CC1` it was -80.5%; in that of `CC(=O)Nc1cc(C(=O)N2CCc3ccccc3C2)ccc1Sc1ccc(Cl)cc1`, -45%.
In the case of `CCOCCCNC(=O)c1ccc2c(c1)ncn2-c1ccccc1OC` it was -4.39%.
In the case of `Cc1noc(C)c1NC(=O)NCCN1CCN(Cc2ccccc2)CC1`, the “hERG current change (%, negative = inhibition) at 10uM” value was 13.7%.
In the case of `CC1=C(C)CC(C(=O)Nc2cccc(Cl)c2)C(C(=O)O)C1` (stereo not drawn) it was 9.8%; in that of `CCOC(=O)C1(CC2CC2)CCN(Cc2cnc(-c3ccc(OC)cc3)nc2)CC1`, -21.9%; in that of `O=C(c1ccc2c(c1)OCO2)C1CCCN(Cc2ccc3nsnc3c2)C1` (stereo not drawn), -71.4%.
In the case of `COc1ccc(-c2cc(CNS(=O)(=O)c3ccc(NC(C)=O)cc3)on2)cc1` it was 18.6%; in that of `CCCc1[nH]n(-c2nc3ccccc3s2)c(=O)c1C=NCCCN(CC)CC`, -75.9%; in that of `O=[N+]([O-])c1ccc(OCCOCCOc2ccc([N+](=O)[O-])cc2)cc1`, -16.6%.
In the case of `C=CCCC(=O)Nc1nc(C)c(-c2csc(Nc3ccccc3OC)n2)s1` it was 3.6%; in that of `COc1ccc(N2CCN(C3CC(=O)N(C)C3=O)CC2)cc1` (stereo not drawn), 17.4%; in that of `CN1CCN(CCCN(Cc2ccco2)C(=S)Nc2ccc(Cl)cc2)CC1`, -69.6%.
For `COc1ccccc1CCNC(=O)C(=O)NCC1OCCN1S(=O)(=O)c1ccc([N+](=O)[O-])cc1` (stereo not drawn), the “hERG current change (%, negative = inhibition) at 10uM” value was found to be -46.7%.
In the case of `COc1cccc(OC)c1C(=O)OCC(=O)N(c1ccccc1)C1CCCCC1` it was -4.4%.
As to `O=C(NCCCn1ccnc1)/C(=C\c1ccccc1F)NC(=O)c1ccccc1`, the “hERG current change (%, negative = inhibition) at 10uM” value was -75%.
On to `CC(NC(=O)C1CCN(S(=O)(=O)c2cnc[nH]2)CC1)c1ccccc1` (stereo not drawn), for which the “hERG current change (%, negative = inhibition) at 10uM” value is 3.81%.
Turning to `Cc1cnc([N+](=O)[O-])n1CCOC(=O)NC(=O)c1ccccc1Cl`, the “hERG current change (%, negative = inhibition) at 10uM” value came out at 8.87%.
`COc1ccc(OCc2cc(C(=O)NC(C)Cc3cccnc3)no2)c(Cl)c1` (stereo not drawn): the “hERG current change (%, negative = inhibition) at 10uM” value is given as -36.3%.
In the case of `Cc1ccc(-c2cn(C[C@H]3CC[C@@H]([C@@H]4CC[C@H](Cn5cc(-c6ccc(C)cc6)nn5)O4)O3)nn2)cc1` it was -7.99%; in that of `COc1cc(NC(=O)c2cccc3c2C(=O)N(Cc2cccnc2)C3)cc(OC)c1OC`, -79.2%; in that of `Cc1ccc2c(C)nc(N/C(N)=N/S(=O)(=O)c3ccc([N+](=O)[O-])cc3)nc2c1`, -13.1%.
In the case of `CCCNC(=O)NC(=O)COC(=O)c1cccc(NS(=O)(=O)c2ccc(F)c(F)c2)c1` it was -12%.
For the molecule `O=C(O)c1ccccc1-c1ccccc1C(=O)Nc1ccccc1-c1ccccc1`, the “hERG current change (%, negative = inhibition) at 10uM” value is given as 19.8%.
In the case of `Cc1ccccc1NC(=O)COC(=O)c1cccc(S(=O)(=O)N2CCCCC2)c1`, the “hERG current change (%, negative = inhibition) at 10uM” value is -6.55%.
On to `Cc1c(-c2ccccc2)c(=O)oc2ccc(O)cc12`, for which the “hERG current change (%, negative = inhibition) at 10uM” value is listed as 13.8%.
Consider `COc1ccc(OCC(O)CNC(=O)/C=C/c2cccc([N+](=O)[O-])c2)cc1` (stereo not drawn), for which the “hERG current change (%, negative = inhibition) at 10uM” value is reported as 17.6%.
In the case of `COc1cc(OC)c(OC)cc1CCC(C)NCCC(c1ccccc1)c1ccccc1.Cl` (stereo not drawn) it was -71.1%.
Take `Cc1cc(C)cc(N(CC(=O)NCc2ccc(F)cc2)C(=O)CCC(=O)Nc2ccccn2)c1`: the “hERG current change (%, negative = inhibition) at 10uM” value was 18.7%.
`Cl.N[C@@H](Cc1c[nH]c2ccccc12)c1nnc(SCc2c(F)cccc2Cl)o1`: the “hERG current change (%, negative = inhibition) at 10uM” value is given as 1.99%.
In the case of `O=C(CCc1ccccc1)NCCCNC(=O)CCc1ccccc1` it was 7.49%.
In the case of `Cc1ccccc1OCC(O)CN1CCN(CC(O)COc2ccccc2C)CC1` (stereo not drawn) it was -81.6%; in that of `CCCN(CCC)CCNC(=O)c1cc2c(C)nc3ccccc3c2o1`, -29.7%.
Take `Cc1cc(SCC(=O)OCC(=O)N(C)c2ccccc2)nc2ccccc12`: the “hERG current change (%, negative = inhibition) at 10uM” value is on record as -22.8%.
In the case of `CCN(CC)CCNC(=O)c1cc2cc(Br)ccc2s1` it was -61.1%; in that of `COc1ccc(CC2(CO)CCN(S(=O)(=O)c3cccc4cccnc34)CC2)cc1`, -5.13%.
In the case of `Cn1c(SCc2nc3ccccc3[nH]2)nnc1-c1cnccn1` it was 10.2%; in that of `CCCCC(=Nc1ccc(N)cc1)C1=C(O)C(C(=O)OC)C(C)(C)CC1=O` (stereo not drawn), -1.62%; in that of `O=C(COc1ccc(F)cc1Cl)Nc1ccc(N2CCOCC2)cc1N1CCOCC1`, -10.2%.
Consider `O=C(Nc1cccc(NC(=O)C2CC2)n1)C1CC1`, for which the “hERG current change (%, negative = inhibition) at 10uM” value was -6.67%.
In the case of `CCc1ccc(N/C(N)=N/c2nc(CSc3ccccn3)cc(=O)[nH]2)cc1` it was 3.29%; in that of `CC(=O)c1ccccc1OCC(O)CN1CCN(c2ccccn2)CC1.Cl` (stereo not drawn), -39%; in that of `Cc1ccc(S(=O)(=O)NCCC(=O)NNC(=O)COc2ccccc2Cl)cc1C`, -1.77%.
Take `CC1CCCC(C)N1CCNC(=O)CCc1nnc2n(Cc3ccccc3)c(=O)c3ccccc3n12` (stereo not drawn): the “hERG current change (%, negative = inhibition) at 10uM” value is on record as -42.6%.
In the case of `C=CCNC(=O)/C(C#N)=C/c1c(C)nn(-c2ccccc2)c1Cl` it was -20%; in that of `C=CCNC(=S)NC(=O)c1ccc(C)c(Br)c1`, 3.39%.
In the case of `COc1ccc(S(=O)(=O)NCC(=O)N(CC(=O)NCc2ccco2)Cc2ccccc2)cc1` it was -10.6%.
In the case of `O=C(c1ccco1)N1CCN(Cc2cc(=O)c(OCc3ccc(F)cc3)co2)CC1` it was -62.2%; in that of `C=CCn1c(=O)c(C(=O)NCCN(CC)CC)c(O)c2ccccc21.Cl`, -19.2%.
For the molecule `COc1cccc(CNc2nc(SC)ncc2CO)c1`, the “hERG current change (%, negative = inhibition) at 10uM” value stood at 14.5%.
In the case of `CC1(C)C(=O)NCCN1C(=O)CC1C(=O)NCCN1CC(c1ccccc1)c1ccccc1` (stereo not drawn) it was 12%.
Take `C/C(CC(=O)Nc1ccccn1)=N\NC(=O)c1ccccc1O`: the “hERG current change (%, negative = inhibition) at 10uM” value is 6.73%.
Consider `O=C(c1cccs1)N1CCN(Cc2ccccc2[N+](=O)[O-])CC1`, for which the “hERG current change (%, negative = inhibition) at 10uM” value is recorded as -17.7%.
Turning to `CCCOc1ccc(/C=N/NC(=O)CN2CCCCC2)cc1OCC`, the “hERG current change (%, negative = inhibition) at 10uM” value is reported as -51.4%.
In the case of `CCCCOC(=O)c1ccc(NC(=O)CSC2=Nc3ccccc3C3CC=NN23)cc1` (stereo not drawn) it was 15.4%.
In the case of `O=C(COc1ccc(Cl)cc1)NCc1n[nH]c(=O)c2ccccc12`, the “hERG current change (%, negative = inhibition) at 10uM” value was determined as -13%.
In the case of `O=C(CN1CCC(n2nnc3cc(C(F)(F)F)ccc32)CC1)NNC(=O)c1ccco1` it was -24.6%.
Consider `Cn1c2ccccc2c2c(C(=O)O)cn(C3CCCC3)c(=O)c21`, for which the “hERG current change (%, negative = inhibition) at 10uM” value is listed as 7.78%.
In the case of `O=C(CN1C(=O)/C(=C2\SC(=S)N(CCS(=O)(=O)O)C2=O)c2ccccc21)Nc1cccc(Br)c1` it was -73.1%; in that of `CCCCc1ccc(NC(=O)CSc2nc(=O)n(CCN(CC)CC)c3c2CCC3)cc1`, -65.8%; in that of `Cc1cn(C)c(=O)n(C)c1=O`, 4.46%.
For the molecule `Cc1ccc(C(c2sc3nc(C)nn3c2O)N2CC(C)OC(C)C2)cc1` (stereo not drawn), the “hERG current change (%, negative = inhibition) at 10uM” value was 13.3%.
In the case of `CCN(CC)CCN(C(=O)c1ccc2c(c1)OCCO2)c1nc2c(Cl)cccc2s1.Cl`, the “hERG current change (%, negative = inhibition) at 10uM” value is given as -54.7%.
For the molecule `CCOc1ccc(C2c3[nH]c4ccccc4c3CCN2CCCn2cccn2)cc1` (stereo not drawn), the “hERG current change (%, negative = inhibition) at 10uM” value is -68.7%.
`O=C(Nc1sc2c(c1C(=O)N1CCOCC1)CCCCC2)c1cccnc1`: the “hERG current change (%, negative = inhibition) at 10uM” value is listed as 17%.
